Test results: PubChem BioAssay (NCATS)
Results filed as inconclusive are left out. Calls of active or inactive are those of the source. Calls follow the shape of the dose curve; as a rule, active = well fitted inhibition curve with a large enough effect; inconclusive = small, poorly fitted or top-dose-only effect; inactive = no such curve, though single readings can be large or run the other way.

Molecular target: Retinal dehydrogenase 2 (Homo sapiens) (UniProt O94788)
Experiment: qHTS for Inhibitors of the Aldehyde Dehydrogenase Family (ALDH1A2) Confirmation screens (AID 2061314); also: nearly all actives have a fitted effect of over 65% in size
Details: ALDH1A2 enzyme inhibition qHTS confirmation; series mostly up to 45.9 µM
Potency is read from the fitted curve at half-maximal effect.

SMILES | Potency
O=C(O)c1cc(Br)c(O)c2ncccc12 | 449 nM (active)
COc1cccc(CNc2ccc(S(=O)(=O)Nc3ccc(N4CCNCC4)nc3)cc2)c1O | 22500 nM (active)
CCC(=O)NC(C)c1cc(Cl)c2ccccc2c1O (stereo not given) | 1010 nM (active)
Cc1ccc(N[S+](=O)([O-])c2cc3c(cc2N[C@@H](C)CO)NC(=O)CC3)cc1N[C@@H](C)CO | 2830 nM (active)
CCc1nn2c(=O)c(S(=O)(=O)Nc3ccc(C)cc3C)c(C)nc2s1 | inactive
